Consider 28 molecules from PubChem BioAssay (Tox21).

Structures are written as SMILES. Inconclusive results are not listed. Where a call stands in place of a potency, no number is given. Calls of active or inactive are those of the source. The call rests on the fitted dose curve; in most records, active means well fitted inhibition curve with a large enough effect in the signal ratio in the repeat runs (not every such curve was filed as active); inconclusive means weak or mixed curves, or effect the other way; inactive means flat fitted curve, though single readings scatter; the % refers to the signal ratio.

The experiment is described as follows: cAMP Responsive Elements (CRE) small molecule antagonists, cell-based qHTS assay (AID 1963591). As to conditions: CRE-bla HEK293T, beta-lactamase FRET ratio; series mostly up to 92.4 µM. The method, boiled down:
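CRE-bla HEK293T cells were plated 18 h at 37 °C/5% CO2, pinned with compound in DMSO, then stimulated with NKH477 at 0.25 uM final for 3 h. LiveBLAzer B/G FRET substrate was added and plates incubated 2 h at room temperature.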
In general terms: Quantitative high-throughput screening tests each substance at several concentrations.
For `Cc1cc(CCC(=O)OCCOCCOCCOC(=O)CCc2cc(C)c(O)c(C(C)(C)C)c2)cc(C(C)(C)C)c1O`, the Potency entry is “inactive”.

With `COCCCOc1ccnc(CS(=O)c2nc3ccccc3[nH]2)c1C` (stereo not drawn), the Potency result is “inactive”.

As for `CC(C)(c1ccc(O)cc1)c1ccc(O)cc1`, the Potency result was “inactive”. The value for `C[Si](C)O[Si](C)(C)O[Si](C)(C)O[Si](C)C` was “inactive”; that for `C[C@H]1C[C@H](O)c2ccsc2S1(=O)=O` was “inactive”; that for `CC1=CCC(C(C)(C)O)CC1` (stereo not drawn) was “inactive”.

As for `CCC(C)=O`, the Potency result was “inactive”. Regarding `N=c1nc(N2CCCCC2)cc(N)n1O`, the Potency entry is “inactive”. Next, `CC(C)CCCC(C)N` (stereo not drawn): “inactive”. Next, `COc1ccc2c(c1)CCCC2=O`: “inactive”; `CC1=CCC(O)(C(C)C)CC1` (stereo not drawn): “inactive”. The value for `CCCCCCCC(=O)[O-].CCCCCCCC(=O)[O-].[Zn+2]` was “inactive”; that for `COC(=O)c1ccccc1C(=O)c1ccc(OCCN2CCCCC2)cc1` was “inactive”; that for `c1coc(CNc2ncnc3nc[nH]c23)c1` was “inactive”. For `CC1=C(O)C(=O)C(C)O1` (stereo not drawn), the Potency result is “inactive”. Next, `Cc1[nH]cnc1-c1ccc(Cl)cc1`: “inactive”. The value for `C1CCCC1` was “inactive”; that for `CCCC(=O)CC` was “inactive”; that for `CCOCOCC` was “inactive”.

As to `C1C[C@@H]2[C@H]3CC[C@H](C3)[C@@H]2C1`, the Potency entry is “inactive”. For `CC(C)C(=O)c1ccccc1`, the Potency result was “inactive”.

For the molecule `Cc1nc2ccccc2s1`, the Potency result was “inactive”. Next, `COCCOCCOCCOCCOCCO`: “inactive”. Next, `O=C(O)c1cc(-c2ccccc2)nc2ccccc12`: “inactive”; `O=S(=O)(O)c1cccc2ccccc12`: “inactive”; `COC(=O)CCCCC(=O)O`: “inactive”. Next, `O=C(c1ccc(O)cc1O)c1ccc(O)cc1O`: “inactive”; `O=C(CCNNC(=O)c1ccncc1)NCc1ccccc1`: “inactive”.
